From PubChem BioAssay
In the library only some 4.4% were active in any assay of this set; here they are far more common.
SKKanGAS inh: S. pyogenes SKKanGAS growth inhibitors in kanamycin, primary screen, streptokinase expression inhibitor project, SKKanGAS strain, BacTiter-Glo luminescence | 6 h | inhibition, % at 7.5 µM | 300,000 tested, 1.3% active | AID 1662, 2009;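 active means mean replicate score, as percent of positive control median, at least 50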;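 further: strain carries kanamycin resistance gene driven by streptokinase promoter and grows in 40 µg/ml kanamycin; loss of luminescence reflects streptokinase promoter inhibition or plain growth inhibition; 0% = median of DMSO wells and 100% = positive control at its reference dose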
PfHsp90 set2: growth inhibition of PfHsp90-expressing yeast, primary screen, antimalarial PfHsp90 inhibitor project, S. cerevisiae, BacTiter-Glo luminescence, single point, set 2; 310,000 tested, 0.32% active; BacTiter-Glo ATP, 48 h; yeast lacking PDR1 and PDR3 efflux regulators; inhibition, % at 9.4 µM; AID 504621, 2011;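 active means every replicate shows inhibition above about 80%, whatever the replicate mean, limit read from the data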;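 further: 0% = DMSO neutral controls and 100% = 20 µM radicicol positive controls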
TIM10 inh: growth inhibitors of isogenic TIM10 control yeast, primary screen, counter-screen for tim10-1 yeast inhibitor project, luminescence, uHTS; S. cerevisiae TIM10 strain growth, BacTiter-Glo luminescence, 24 h; AID 463195, 2010; inhibition, % at 10 µM; 330,000 tested, 1.4% active;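 active means inhibition of 40% or more at the single tested concentration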;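 further: wild-type TIM10 isogenic control strain grown at permissive 25 °C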
tim10-1 inh: growth inhibitors of tim10-1 mutant yeast, primary screen, luminescence, uHTS | 330,000 tested, 2.2% active | S. cerevisiae tim10-1 ts strain growth, BacTiter-Glo, 24 h | inhibition, % at 20 µM;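 active means inhibition of at least 40%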;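 further: mutant grown at 25 °C; 0% = DMSO wells with yeast and 100% = wells holding no yeast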
tim23-1 inh: growth inhibitors of tim23-1 mutant yeast, primary screen, luminescence, uHTS; S. cerevisiae tim23-1 growth, BacTiter-Glo luminescence, 24 h; inhibition, % at 20 µM; 330,000 tested, 1.3% active; AID 463212, 2010;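 active means growth inhibition of the mutant yeast at or above 50%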;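 further: temperature-sensitive mutant grown at 25 °C; plate controls were DMSO-treated mutant yeast for no effect and medium wells lacking yeast for full effect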
* hit, by the source's call; . = not tested or not shown; + = active, no number.

SMILES	SKKanGAS inh	PfHsp90 set2	TIM10 inh	tim10-1 inh	tim23-1 inh
COc1ccc(NC(=O)C(OC(=O)c2cnc(C)cn2)c2ccccc2)cc1Cl (centres undefined)	51*	-12	8	14	29
CCc1ccccc1NS(=O)(=O)c1ccc(SC)cc1	0	-25	-3	25	6
CCOc1ccc(S(=O)(=O)NCCC(=O)NCC(c2ccc(F)cc2)N2CCOCC2)cc1 (centres undefined)	-13	1	5	-13	-6
CC(C)CN(C(=O)c1cccc(Cl)c1)c1c(N)n(CC(C)C)c(=O)[nH]c1=O	-1	7	1	1	8
O=C(Nc1nc(-c2ccccn2)cs1)c1ccc(S(=O)(=O)N2CCCCC2)cc1	84*	.	17	7	40
COc1ccccc1C(=O)COC(=O)C1(C)CC1(Cl)Cl (centres undefined)	.	4	11	14	34
CN=C1S/C(=C\c2ccc(N3CCOCC3)c(F)c2)C(=O)N1C	61*	.	-1	18	19
Cn1nnnc1SCC(=O)Nc1nc(-c2ccccc2)c(-c2ccccc2)o1	59*	-3	11	17	13
CCCCCCCCCc1nc2sc3c(c2c(=O)n1NC(=O)c1ccc([N+](=O)[O-])cc1)CC(C)(C)OC3	64*	-23	-5	35	11
COc1ccc2[nH]c3c(c2c1)CCN1C(=O)C(CC(=O)NC(C)(C)C)C[C@H](C(=O)N(C(C)C)C(C)C)[C@@]31C (some centres undefined)	.	-26	0	20	39
COc1ccc(/C=C/c2nc3cc(-c4ccccc4)ccc3o2)cc1O	88*	-18	23	6	33
Cc1[nH]nc(-c2ccc(O)cc2O)c1-c1ccc(Cl)cc1	-2	-4	17	20	41
Fc1ccc(-n2nnc(-c3ccnc4ccccc34)n2)cc1	-3	-35	7	12	19
COc1ccc(C2/C=C\CN(C(=O)OCc3ccccc3)CC(=O)N2Cc2ccc(F)cc2)cc1 (centres undefined)	6	.	-5	16	-2
CCCNC(=O)c1onc(CSc2ccc(Cl)cc2)c1C(=O)NC(C)C	-2	-2	12	28	15
O=C(/C=C/c1ccco1)Nc1nc(-c2ccccn2)cs1	55*	-8	-19	-45	-30
CN(C)Cc1c(C(C)(C)O)[nH]c2ccc(C(F)(F)F)cc12	.	4	1	-4	8
COc1ccc(OC)c(NC(=O)C(=O)NNC(=O)COc2ccc(Br)cc2C)c1	121*	-12	2	1	-7
O=C(CSC(=S)N1CCCC1)Nc1ncc(Cl)cc1Cl	2	-1	4	17	4
Cc1ccc2nc(-c3ccccn3)c(Nc3ccccc3C)n2c1	92*	-2	21	27	-19
Cc1csc(CN(C)C(=O)CC2C(=O)NCCN2Cc2ccc(Cl)c(F)c2)n1 (centres undefined)	-9	-1	8	-4	5
Cc1cc(C)c(C)c(S(=O)(=O)N2CCC(C(=O)NNC(=O)c3ccccc3O)CC2)c1C	61*	-7	-8	10	19
Cc1ccc(SCC(=O)N2c3ccccc3Sc3ccccc32)cc1	51*	-3	10	3	17
CCOc1ccc2ccccc2c1C(=O)N[C@@H]1C(=O)N2[C@@H]1SC(C)(C)[C@@H]2C(=O)O	17	-25	-1	1	0
CCOC(=O)C1=NNC(C(=O)c2ccc(Cl)cc2)C1c1ccc(OC)cc1 (centres undefined)	3	-15	24	22	8
SMILES	SKKanGAS inh	PfHsp90 set2	TIM10 inh	tim10-1 inh	tim23-1 inh
COCCN(C(=O)C1CCCO1)c1c(N)n(CC(C)C)c(=O)[nH]c1=O (centres undefined)	.	-8	-3	9	12
COc1ccc(/C=N/Nc2nc(Nc3ccccc3)nc(N3CCCCC3)n2)cc1OC	72*	.	26	33	24
COc1ccc(C(=O)Nc2cccc(/C=C(\CCC(=O)O)c3nc4ccccc4s3)c2)cc1	52*	-57	6	16	6
CC(=O)c1ccc(S(=O)(=O)NCC(=O)Nc2nc3ccccc3[nH]2)cc1	.	24	0	3	15
CN(Cc1cccc(Cl)c1Cl)C(=O)c1cc(S(=O)(=O)N2CCOCC2)ccc1F	.	-10	0	10	24
CCOC(=O)c1cc2cc(OCc3ccccc3)ccc2nc1C	0	118*	0	-74	-40
FC(F)(F)c1ccc(C2[C@H]3CN(Cc4cccnc4)[C@H](c4ccccc4)C34CC2(c2cccnc2)C4)cc1 (some centres undefined)	53*	-1	22	22	18
CC(C(=O)N(C)Cc1cccc(F)c1)N1CCN(S(=O)(=O)c2ccc3c(c2)OCCCO3)CC1 (centres undefined)	.	4	14	21	26
COC(=O)c1sc(-c2ccc(C(C)(C)C)cc2)cc1NC(=O)CSCC(=O)O	57*	-32	10	15	8
Cc1nn(Cc2ccc(Cl)cc2Cl)c(C)c1NC(=O)NC12CC3CC(CC(C3)C1)C2	51*	13	38	35	35
N#Cc1ccc(C(=O)Nc2nc(SCc3ccc(Cl)cc3)n[nH]2)cc1	87*	-15	7	6	-1
COc1ccc(-c2ccc([C@H]3[C@@H]4C=CCC[C@@]4(C)C(=O)N3Cc3ccccc3)c(F)c2)cc1	58*	-5	6	18	1
COc1cccc(CCc2nnc(CCC(=O)NCCC3CCCCO3)o2)c1 (centres undefined)	3	-29	1	0	3
COc1ccc(-c2nc(-c3ccc(NC(=O)c4ccncc4)cc3)no2)cc1OC	55*	3	16	38	25
O=C(NCCc1cccc(Cl)c1)c1ccc(OC2CCN(Cc3ccccn3)CC2)cc1	3	6	3	9	14
CCCC1(C2CCCC2)NC(=O)NC1=O (centres undefined)	.	-22	.	.	.
COc1ccc(C(=O)NC(=S)NNC(=O)c2ccco2)cc1	53*	-32	15	-8	-21
CC(=O)n1c(-c2ccccc2)c(-c2ccccc2)n(C)c1=O	3	-6	16	15	23
COc1cccc(NC(=O)NCCCSC2CCCCC2)c1	-7	-3	22	32	35
Cc1ccc(NC(=S)NCC23C=CC(O2)C2C(=O)N(c4ccc(C)cc4)C(=O)C23)cc1 (centres undefined)	-6	107*	11	36	29
CC(=O)OCC1=C(C(=O)O)N2C(=O)C(NC(=O)c3ccc(COc4cccc(Cl)c4Cl)o3)C2SC1 (centres undefined)	72*	-10	9	13	16
N#C/C(=N\Nc1ccc(S(=O)(=O)N2CCOCC2)cc1)C(N)=S	65*	-18	7	-7	14
CSc1ccc(NC(=O)C(C)N2CCN(C)CC2)cc1 (centres undefined)	-2	10	-4	-6	-8
COc1ccc(C(=O)/C(C#N)=N/Nc2cccc([N+](=O)[O-])c2)cc1	51*	1	.	.	.
Cc1onc(-c2ccccc2)c1C(=O)NNC(=S)NC(=O)/C=C/c1ccccc1	51*	1	-4	0	31
CCCCCCn1c(=O)c(C(=O)N/N=C/c2cccc(F)c2)c(O)c2ccccc21	63*	-22	-8	-6	-5
CC[C@@H]1C/C=C\Cc2ccccc2[C@@H](C(=O)C[C@H](O)CC(C)=O)OC1=O	.	11	-4	9	6
